Assay results taken from PubChem BioAssay.
A number with no mark means an inactive call. Active and inactive are the calls of the source.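 How the source made its calls: active means inhibition at or above 50% relative to wild type and mutant plate controls; inactive means inhibition below 50%.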

Test: loss of swimming-algae plug formation – whole organism, Chlamydomonas reinhardtii, WT vs cilia-less mutant, absorbance, 96-well, primary screen (AID 463189);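 further: 0% = wild type cc124 cells in DMSO and 100% = ciliumless bld1 mutant cells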
Conditions: Chlamydomonas reinhardtii gravitaxis, OD600 absorbance, 2 days; at 10 µM; stronger effect = higher value

SMILES | inhibition
C/C(O)=C(\C#N)C(=O)Nc1cc(Br)ccc1Br | 2.1%
C[C@]12CCC3C(CC[C@H]4C[C@H](O)CC[C@]34C)C1CC[C@@H]2C(=O)CO (stereo partly specified) | 4.52%
CNCCc1ccc(O)c(O)c1 | 8.08%
NCC#Cc1ccccc1 | 1.68%
N[C@H](CCCCCP(=O)(O)O)C(=O)O | -8.7%
CCCN1CCC[C@@H](c2cccc(O)c2)C1 | 0.338%
CN1CCC(c2c[nH]c3ccc(O)cc23)CC1 | 4.07%
COc1ccc2c(c1OC)C(=O)O[C@H]2[C@@H]1c2cc3c(cc2CCN1C)OCO3 | -6.11%
Cc1nc(-c2ccc(-c3ccc(C(=O)N4CCc5cc6c(cc54)C4(CCN(C)CC4)CO6)cc3)c(C)c2)no1 | 141% (active)
NC(CCP(=O)(O)O)C(=O)O (stereo unspecified) | 17.2%
NCCCP(=O)(O)O | 13.9%
O=C1CCCN1CC#CCN1CCCC1 | 7.02%
CNC(=O)OCC[N+](C)(C)C | -0.129%
C/C=C(/C)C(=O)O[C@H]1C(C)=C2[C@H]([C@@H]1OC(=O)CCCCCCC)[C@@](C)(OC(C)=O)C[C@H](OC(=O)CCC)[C@@]1(O)[C@H]2OC(=O)[C@@]1(C)O | -1.82%
C[C@]12CC[C@H](O)CC1=CC[C@@H]1[C@@H]2CC[C@]2(C)C(=O)CC[C@@H]12 | -2.3%
Oc1ccc2c3c1O[C@H]1c4oc5ccccc5c4C[C@@]4(O)C(C2)N(CC2CC2)CCC314 (stereo partly specified) | 3.38%
